Test results: PubChem BioAssay (EPA / NIEHS)
Results filed as inconclusive are left out. The source made the active and inactive calls. The calls were made as follows, unless noted: active = hit-call score of the fitted dose curve at least 0.9, where 1 is the maximum; inconclusive = response in the unintended direction; inactive = score below 0.9.

Tests used:
[1] = ATG_TAL_CIS: Attagene CIS-FACTORIAL HepG2 Assay for human TAL Basal Promoter (AID 2282966; active = hit-call score of the fitted dose curve at least 0.9, where 1 is the maximum; inactive = score below 0.9;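 also: background control endpoint measuring basal TAL promoter reporter mRNA not a specific factor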); settings: HepG2 Attagene cis-factorial TAL promoter reporter; actives raise or lower the signal
Procedure, shortened: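 HepG2 cells were transiently transfected with promoter-driven multiplexed reporter units and dosed for 24 h. Reporter mRNA was measured by RT-PCR with capillary electrophoresis fluorescence; bidirectional fits used DMSO as baseline, serving as a background control.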

[2] = ATG_TGFb_CIS: Attagene CIS-FACTORIAL HepG2 Assay for human Transforming Growth Factor (TGF) (AID 2282967; active = hit-call score of the fitted dose curve at least 0.9, where 1 is the maximum; inactive = score below 0.9); settings: HepG2 Attagene CIS TGFb reporter, mRNA transcription; actives raise or lower the signal
Procedure, shortened: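 Transient MRTU transfection of HepG2 (FuGene 6). Dose 24 h. TriZol RNA, oligo(dT) RT, PCR, 6-FAM primer extension, HpaI cut, CE. Bidirectional fit, DMSO = baseline.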

[3] = ATG_VDRE_CIS: Attagene CIS-FACTORIAL HepG2 Assay for human Vitamin D Receptor Element (VDRE) (AID 2282968; active = hit-call score of the fitted dose curve at least 0.9, where 1 is the maximum; inactive = score below 0.9); settings: HepG2 VDRE cis-reporter transcription, actives raise or lower the signal
Procedure, shortened: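 Transiently transfected HepG2 cells carrying cis-regulated reporter transcription units were exposed for 24 h. Reporter mRNA was measured by RT-PCR with fluorescent labelling and capillary electrophoresis, and fitted in both directions against DMSO.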

[4] = target: Steroid hormone receptor ERR1 (Homo sapiens) (UniProt P11474); assay: ATG_ERRa_TRANS: Attagene TRANS-FACTORIAL HepG2 Assay for human Estrogen-Related Receptor alpha (ERRa) (AID 2282971); settings: HepG2 Attagene TRANS reporter, ERRa transactivation
Chain of Steroid hormone receptor ERR1 (Homo sapiens) (P11474 whole entry, looked up, the tested form may be a part): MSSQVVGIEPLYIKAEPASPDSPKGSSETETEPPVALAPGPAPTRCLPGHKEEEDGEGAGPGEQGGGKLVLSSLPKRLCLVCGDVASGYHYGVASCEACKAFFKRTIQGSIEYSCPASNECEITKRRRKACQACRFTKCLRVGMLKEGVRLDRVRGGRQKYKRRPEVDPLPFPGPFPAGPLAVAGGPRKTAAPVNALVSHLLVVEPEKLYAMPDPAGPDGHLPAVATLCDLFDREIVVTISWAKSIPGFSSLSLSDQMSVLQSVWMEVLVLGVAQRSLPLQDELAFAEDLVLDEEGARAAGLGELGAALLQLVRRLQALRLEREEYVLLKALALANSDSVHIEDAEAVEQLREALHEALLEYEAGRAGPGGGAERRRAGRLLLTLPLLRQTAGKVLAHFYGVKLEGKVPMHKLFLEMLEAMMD
Procedure, shortened: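 HepG2 cells transiently transfected with multiplexed GAL4-UAS reporter units reading chimeric ERRa-Gal4 activity; 24 h compound exposure. Reporter mRNA measured by RT-PCR, 6-FAM labelling, HpaI digest and capillary electrophoresis; gain of signal fitted versus DMSO baseline.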

[5] = target: X-box-binding protein 1 (Homo sapiens) (UniProt P17861); assay: ATG_Xbp1_CIS: Attagene CIS-FACTORIAL HepG2 Assay for human X-box Binding Protein 1 (XBP1) (AID 2282972; active = hit-call score of the fitted dose curve at least 0.9, where 1 is the maximum; inactive = score below 0.9); settings: HepG2 XBP1 cis-element reporter, Attagene multiplex; actives raise or lower the signal
Chain of X-box-binding protein 1 (Homo sapiens) (P17861 whole entry, looked up): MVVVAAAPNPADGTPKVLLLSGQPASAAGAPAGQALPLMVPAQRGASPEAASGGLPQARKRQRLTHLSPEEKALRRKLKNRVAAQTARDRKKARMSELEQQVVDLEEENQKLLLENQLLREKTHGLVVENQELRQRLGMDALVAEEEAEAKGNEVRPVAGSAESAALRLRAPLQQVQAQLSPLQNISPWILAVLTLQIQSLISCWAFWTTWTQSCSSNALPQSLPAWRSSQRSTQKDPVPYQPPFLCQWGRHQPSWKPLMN
Procedure, shortened: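 HepG2 cells transiently transfected with multiple cis-element reporter units report endogenous TF activity; 24 h exposure, then reporter mRNA measured by RT-PCR, 6-FAM labelling, HpaI digestion and capillary electrophoresis. Bidirectional fitting versus DMSO.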

[6] = target: Estrogen-related receptor gamma (Homo sapiens) (UniProt P62508); assay: ATG_ERRg_TRANS: Attagene TRANS-FACTORIAL HepG2 Assay for human Estrogen-Related Receptor gamma (ERRg) (AID 2282977); settings: HepG2 Attagene TRANS reporter, ERRg transactivation;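 also: hits increase reporter signal over DMSO so potencies reflect activators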
Chain of Estrogen-related receptor gamma (Homo sapiens) (P62508 whole entry, looked up, the tested form may be a part): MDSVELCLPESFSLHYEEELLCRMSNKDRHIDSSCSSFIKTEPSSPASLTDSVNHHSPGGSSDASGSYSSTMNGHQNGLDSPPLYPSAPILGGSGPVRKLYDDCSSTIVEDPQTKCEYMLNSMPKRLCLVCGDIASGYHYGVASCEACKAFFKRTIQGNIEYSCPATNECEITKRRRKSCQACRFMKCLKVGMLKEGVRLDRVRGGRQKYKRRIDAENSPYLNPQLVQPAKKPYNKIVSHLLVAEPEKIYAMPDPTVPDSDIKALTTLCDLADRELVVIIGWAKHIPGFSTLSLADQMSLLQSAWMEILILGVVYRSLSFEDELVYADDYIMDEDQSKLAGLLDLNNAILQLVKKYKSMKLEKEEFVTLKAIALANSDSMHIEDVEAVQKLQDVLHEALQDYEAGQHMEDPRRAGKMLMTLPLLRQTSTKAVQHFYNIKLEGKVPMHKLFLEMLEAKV
Procedure, shortened: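 HepG2 cells transiently transfected with multiplexed GAL4-UAS reporter units driven by chimeric NR-Gal4 proteins; 24 h exposure. Reporter mRNA quantified by RT-PCR, fluorescent labelling, HpaI digestion and capillary electrophoresis; gain of signal vs DMSO.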

[7] = target: Bile acid receptor (Homo sapiens) (UniProt Q96RI1); assay: ATG_FXR_TRANS: Attagene TRANS-FACTORIAL HepG2 Assay for Farnesoid X Receptor (FXR) (AID 2282979); settings: HepG2 Attagene TRANS FXR-GAL4 reporter transcription;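 also: hits raise reporter mRNA above DMSO so AC50 marks FXR activation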
Chain of Bile acid receptor (Homo sapiens) (Q96RI1 whole entry, looked up, the tested form may be a part): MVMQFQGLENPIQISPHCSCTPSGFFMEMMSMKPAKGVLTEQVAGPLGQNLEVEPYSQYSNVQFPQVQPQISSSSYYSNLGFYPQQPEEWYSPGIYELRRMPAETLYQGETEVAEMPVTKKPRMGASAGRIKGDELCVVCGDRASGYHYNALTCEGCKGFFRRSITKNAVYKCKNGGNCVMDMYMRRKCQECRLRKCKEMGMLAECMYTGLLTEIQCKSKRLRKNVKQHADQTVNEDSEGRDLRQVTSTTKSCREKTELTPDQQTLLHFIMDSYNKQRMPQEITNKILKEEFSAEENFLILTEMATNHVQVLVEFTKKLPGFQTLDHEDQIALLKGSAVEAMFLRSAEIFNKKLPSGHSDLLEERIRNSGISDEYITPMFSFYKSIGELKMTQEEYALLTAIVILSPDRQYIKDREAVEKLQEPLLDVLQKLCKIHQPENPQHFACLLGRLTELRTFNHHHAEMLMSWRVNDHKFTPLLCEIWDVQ
Procedure, shortened: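 HepG2 cells transiently transfected with reporter constructs in which a chimeric FXR-GAL4 protein drives a GAL4-UAS reporter; 24 h compound exposure. Reporter mRNA measured by RT-PCR, FAM labelling, HpaI digestion and capillary electrophoresis; gain-of-signal versus DMSO.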

[8] = ATG_M_06_TRANS: Attagene TRANS-FACTORIAL HepG2 Assay for M06 Transcription Factor (Internal Marker) (AID 2282983); settings: HepG2 Attagene TRANS M06 internal marker reporter;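 also: reporter transcript level by RT-PCR then capillary electrophoresis fluorescence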
Procedure, shortened: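 HepG2 cells transiently transfected with multiplexed GAL4-UAS reporter transcription units; after 24 h compound exposure, reporter mRNA measured by RT-PCR, FAM-labelled primer extension, HpaI digestion and capillary electrophoresis. Gain-of-signal fitted versus DMSO baseline; background control readout.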

[9] = target: Transcriptional activator Myb (Homo sapiens) (UniProt P10242); assay: ATG_Myb_CIS: Attagene CIS-FACTORIAL HepG2 Assay for human Myeloblastosis (Myb) Proto-Oncogene Transcription Factor (AID 2282986; active = hit-call score of the fitted dose curve at least 0.9, where 1 is the maximum; inactive = score below 0.9); settings: HepG2 Attagene CIS-FACTORIAL Myb reporter transcription; actives raise or lower the signal
Chain of Transcriptional activator Myb (Homo sapiens) (P10242 whole entry, looked up): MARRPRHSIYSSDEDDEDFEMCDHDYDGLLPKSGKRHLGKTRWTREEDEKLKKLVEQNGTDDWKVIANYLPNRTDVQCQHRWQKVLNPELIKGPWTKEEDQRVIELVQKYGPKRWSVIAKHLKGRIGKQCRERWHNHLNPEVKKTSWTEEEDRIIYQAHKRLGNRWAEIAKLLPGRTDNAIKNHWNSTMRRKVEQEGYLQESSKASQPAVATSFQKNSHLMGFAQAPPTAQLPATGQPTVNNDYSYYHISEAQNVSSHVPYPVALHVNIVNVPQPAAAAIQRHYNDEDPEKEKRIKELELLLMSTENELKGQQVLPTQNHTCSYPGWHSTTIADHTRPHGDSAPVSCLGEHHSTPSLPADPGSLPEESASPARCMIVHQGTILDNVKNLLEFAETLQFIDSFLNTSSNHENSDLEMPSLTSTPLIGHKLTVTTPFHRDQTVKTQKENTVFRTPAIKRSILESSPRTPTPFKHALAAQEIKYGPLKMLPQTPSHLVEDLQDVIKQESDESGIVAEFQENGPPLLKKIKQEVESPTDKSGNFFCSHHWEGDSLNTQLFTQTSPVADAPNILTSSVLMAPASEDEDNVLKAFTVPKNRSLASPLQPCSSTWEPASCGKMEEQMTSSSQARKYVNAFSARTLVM
Procedure, shortened: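 After 24 h of compound dosing, total RNA from transfected HepG2 cells is reverse-transcribed and the reporter sequences amplified, labeled and separated by capillary electrophoresis. Values come from bidirectional fitting against DMSO.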

[10] = ATG_Hpa5_TRANS: Attagene TRANS-FACTORIAL HepG2 Assay for human GAL4-Hpa5 Hepatocyte Transcription Factor Basal Promoter (AID 2282975); settings: HepG2 Attagene GAL4-Hpa5 transcription reporter;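 also: hits are increases in reporter mRNA over DMSO baseline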
Procedure, shortened: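 Basal-promoter GAL4 background control within the HepG2 trans-factorial panel of transiently transfected reporter units. Reporter mRNA is measured 24 h after dosing by RT-PCR and capillary electrophoresis, fitted for gain of signal versus DMSO.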

[11] = target: Glucocorticoid receptor (Homo sapiens) (UniProt P04150); assay: ATG_GR_TRANS: Attagene TRANS-FACTORIAL HepG2 Assay for human Glucocorticoid Receptor (GR) (AID 2282978); settings: HepG2 Attagene TRANS GR reporter, mRNA transcription;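 also: activators score as hits since higher reporter transcript over DMSO is fitted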
Chain of Glucocorticoid receptor (Homo sapiens) (P04150 whole entry, looked up): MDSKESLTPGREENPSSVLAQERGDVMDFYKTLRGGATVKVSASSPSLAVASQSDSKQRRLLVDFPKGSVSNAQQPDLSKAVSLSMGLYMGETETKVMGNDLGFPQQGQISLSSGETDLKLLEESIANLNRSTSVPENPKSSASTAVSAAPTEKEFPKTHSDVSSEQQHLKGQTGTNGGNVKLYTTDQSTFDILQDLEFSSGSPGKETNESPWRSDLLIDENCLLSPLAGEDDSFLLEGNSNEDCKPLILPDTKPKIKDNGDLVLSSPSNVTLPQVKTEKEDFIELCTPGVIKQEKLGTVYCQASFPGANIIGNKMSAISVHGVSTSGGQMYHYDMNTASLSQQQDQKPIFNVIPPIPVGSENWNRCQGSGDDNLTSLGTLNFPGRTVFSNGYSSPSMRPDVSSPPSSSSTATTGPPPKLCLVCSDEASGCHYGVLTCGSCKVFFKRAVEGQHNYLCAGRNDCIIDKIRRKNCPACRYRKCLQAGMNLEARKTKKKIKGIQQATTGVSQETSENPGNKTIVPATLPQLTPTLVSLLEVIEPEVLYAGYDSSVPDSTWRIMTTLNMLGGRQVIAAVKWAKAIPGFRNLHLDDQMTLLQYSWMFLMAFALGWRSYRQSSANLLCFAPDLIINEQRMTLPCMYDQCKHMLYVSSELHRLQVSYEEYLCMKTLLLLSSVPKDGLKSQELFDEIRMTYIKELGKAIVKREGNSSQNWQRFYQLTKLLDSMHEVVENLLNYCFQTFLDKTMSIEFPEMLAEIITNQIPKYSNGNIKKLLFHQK
Procedure, shortened: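 After 24 h incubation with test chemical, transfected HepG2 cells were lysed for RNA; reporter cDNA was amplified, FAM-labelled, HpaI-digested and sized on a capillary analyser. Signal gain relative to DMSO was scored.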

[12] = ATG_M_32_TRANS: Attagene TRANS-FACTORIAL HepG2 Assay for M32 Transcription Factor (Internal Marker) (AID 2282984); settings: HepG2 Attagene TRANS M32 internal marker reporter
Procedure, shortened: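 HepG2 cells transiently transfected with GAL4-UAS reporter units, dosed for 24 hours. Reporter mRNA quantified by RT-PCR, 6-FAM labelling, HpaI digestion and capillary electrophoresis; internal-marker signal fitted upward relative to DMSO.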

[13] = target: Nuclear receptor subfamily 4 group A member 2 (Homo sapiens) (UniProt P43354); assay: ATG_NURR1_TRANS: Attagene TRANS-FACTORIAL HepG2 Assay for human Nuclear Receptor Related Protein 1 (NURR1) (AID 2282985); settings: HepG2 Attagene TRANS reporter, mRNA readout
Chain of Nuclear receptor subfamily 4 group A member 2 (Homo sapiens) (P43354 whole entry, looked up, the tested form may be a part): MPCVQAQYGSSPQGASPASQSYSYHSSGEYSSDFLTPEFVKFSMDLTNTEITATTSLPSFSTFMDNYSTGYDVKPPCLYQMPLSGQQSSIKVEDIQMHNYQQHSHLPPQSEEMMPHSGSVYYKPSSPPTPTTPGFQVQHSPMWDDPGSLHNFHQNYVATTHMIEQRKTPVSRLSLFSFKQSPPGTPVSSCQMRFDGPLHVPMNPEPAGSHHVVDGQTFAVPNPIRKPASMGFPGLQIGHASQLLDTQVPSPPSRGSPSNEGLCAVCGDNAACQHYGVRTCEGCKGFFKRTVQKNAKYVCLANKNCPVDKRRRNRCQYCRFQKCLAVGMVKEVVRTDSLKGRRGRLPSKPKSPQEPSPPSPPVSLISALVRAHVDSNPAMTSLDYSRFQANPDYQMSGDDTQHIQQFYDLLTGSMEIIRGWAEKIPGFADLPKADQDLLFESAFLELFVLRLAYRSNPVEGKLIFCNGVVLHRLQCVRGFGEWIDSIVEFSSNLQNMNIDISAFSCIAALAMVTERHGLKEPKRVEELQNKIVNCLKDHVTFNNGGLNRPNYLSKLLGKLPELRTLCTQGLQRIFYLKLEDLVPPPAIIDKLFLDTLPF
Procedure, shortened: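 HepG2 cells transiently transfected with NURR1-Gal4 chimera and GAL4-UAS reporter units; after 24 hr compound exposure, reporter mRNA quantified by RT-PCR and capillary electrophoresis; gain of signal fitted against DMSO.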

[14] = target: Oxysterols receptor LXR-alpha (Homo sapiens) (UniProt Q13133); assay: ATG_LXRa_TRANS: Attagene TRANS-FACTORIAL HepG2 Assay for human Liver X Receptor alpha (LXRa) (AID 2282980); settings: HepG2 Attagene TRANS reporter, LXRa transactivation
Chain of Oxysterols receptor LXR-alpha (Homo sapiens) (Q13133 whole entry, looked up, the tested form may be a part): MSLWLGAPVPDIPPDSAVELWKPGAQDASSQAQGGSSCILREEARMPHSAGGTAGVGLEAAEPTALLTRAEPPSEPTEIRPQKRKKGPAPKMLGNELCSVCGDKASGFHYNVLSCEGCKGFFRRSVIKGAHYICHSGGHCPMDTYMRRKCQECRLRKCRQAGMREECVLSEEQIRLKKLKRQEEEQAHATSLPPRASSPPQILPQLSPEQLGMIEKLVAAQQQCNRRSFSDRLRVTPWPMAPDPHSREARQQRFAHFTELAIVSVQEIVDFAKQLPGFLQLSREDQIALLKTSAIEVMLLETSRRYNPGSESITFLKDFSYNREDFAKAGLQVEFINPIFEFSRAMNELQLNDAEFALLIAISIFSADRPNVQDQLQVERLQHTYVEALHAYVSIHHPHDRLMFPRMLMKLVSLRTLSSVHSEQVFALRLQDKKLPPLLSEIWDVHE
Procedure, shortened: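 HepG2 cells were transiently transfected with multiplexed reporter units driven by chimeric LXRa–GAL4 fusion proteins, then dosed for 24 h. Reporter mRNA was quantified by RT-PCR, fluorescent labelling and capillary electrophoresis; gain of signal fitted against DMSO baseline.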

[15] = target: Oxysterols receptor LXR-beta (Homo sapiens) (UniProt P55055); assay: ATG_LXRb_TRANS: Attagene TRANS-FACTORIAL HepG2 Assay for human Liver X Receptor beta (LXRb) (AID 2282981); settings: HepG2 Attagene TRANS GAL4-LXRb reporter, mRNA
Chain of Oxysterols receptor LXR-beta (Homo sapiens) (P55055 whole entry, looked up, the tested form may be a part): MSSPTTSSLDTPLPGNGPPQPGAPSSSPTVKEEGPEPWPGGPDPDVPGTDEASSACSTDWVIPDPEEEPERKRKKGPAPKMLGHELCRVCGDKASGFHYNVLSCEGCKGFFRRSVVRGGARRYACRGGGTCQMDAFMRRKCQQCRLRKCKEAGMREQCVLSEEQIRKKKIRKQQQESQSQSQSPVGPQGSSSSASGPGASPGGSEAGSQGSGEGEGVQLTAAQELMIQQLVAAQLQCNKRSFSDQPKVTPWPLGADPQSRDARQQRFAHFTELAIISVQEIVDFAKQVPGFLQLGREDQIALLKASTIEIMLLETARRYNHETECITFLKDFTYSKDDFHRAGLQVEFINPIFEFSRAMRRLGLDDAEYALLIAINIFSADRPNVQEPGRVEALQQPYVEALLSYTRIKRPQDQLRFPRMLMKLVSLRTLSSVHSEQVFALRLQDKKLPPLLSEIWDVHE
Procedure, shortened: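 HepG2 cells transiently transfected with GAL4-UAS reporter units for chimeric NR-Gal4 proteins, dosed for 24 h. Reporter transcripts measured by RT-PCR and capillary electrophoresis; gain-of-signal fitting relative to DMSO.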

[16] = target: Hepatocyte nuclear factor 4-alpha (Homo sapiens) (UniProt P41235); assay: ATG_HNF4a_TRANS: Attagene TRANS-FACTORIAL HepG2 Assay for human Hepatocyte Nuclear Factor 4 alpha (HNF4a) (AID 2282982); settings: HepG2 HNF4a transactivation reporter, mRNA readout
Procedure, shortened: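 HepG2 cells transiently transfected with HNF4a-Gal4 chimera and GAL4-UAS reporter units, dosed for 24 h. Reporter mRNA measured by RT-PCR, fluorescent primer extension and capillary electrophoresis; gain-of-signal fitted relative to DMSO.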

[17] = ATG_GAL4_TRANS: Attagene TRANS-FACTORIAL HepG2 Assay for GAL4 (Internal Marker) (AID 2282976); settings: HepG2 Attagene TRANS GAL4 internal marker reporter
Procedure, shortened: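 HepG2 cells transiently transfected with multiplexed GAL4-UAS reporter constructs were dosed for 24 h. Reporter mRNA was measured by RT-PCR, 6-FAM primer extension, HpaI digestion and capillary electrophoresis, and gain of signal was fitted relative to DMSO.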

SMILES	outcome [1]	outcome [2]	AC50 [3]	outcome [4]	outcome [5]	outcome [6]	outcome [7]	outcome [8]	outcome [9]	outcome [3]	outcome [10]	outcome [11]	outcome [12]	outcome [13]	outcome [14]	outcome [15]	outcome [16]	outcome [17]
COc1cccc(C(=O)NN(C(=O)c2cc(C)cc(C)c2)C(C)(C)C)c1C	inactive	inactive	1.94 µM (active)	inactive	inactive	inactive	inactive	inactive	inactive									
CC(Oc1cccc(Cl)c1)C(=O)O (stereo not given)	inactive	inactive			inactive				inactive	inactive	inactive	inactive	inactive	inactive				
C[N+]1(C)CCCCC1	inactive	inactive			inactive				inactive	inactive				inactive	inactive			
COP(=O)(OC)OC(Br)C(Cl)(Cl)Br (stereo not given)	inactive	inactive			inactive		inactive		inactive	inactive		inactive				inactive	inactive	
C[Si](Cn1cncn1)(c1ccc(F)cc1)c1ccc(F)cc1	inactive	inactive	27.6 µM (active)		inactive			inactive	inactive		inactive		inactive	inactive	inactive			
COc1ccc(C(=CC(=O)N2CCOCC2)c2ccc(Cl)cc2)cc1OC	inactive	inactive	11.4 µM (active)	inactive	inactive	inactive	inactive	inactive	inactive		inactive				inactive	inactive		inactive
CSC1=N[C@@](C)(c2ccccc2)C(=O)N1Nc1ccccc1	inactive	inactive	24.3 µM (active)		inactive			inactive	inactive		inactive	inactive	inactive	inactive	inactive	inactive		
CN(C)NC(=O)CCC(=O)O	inactive	inactive		inactive	inactive			inactive	inactive	inactive			inactive	inactive	inactive			
CC1=NNC(=O)N(/N=C/c2cccnc2)C1	inactive	inactive			inactive	inactive		inactive	inactive	inactive			inactive	inactive	inactive	inactive		
